# In PubChem BioAssay (NCATS):
# Records with an inconclusive call do not appear. Values without a mark were called inactive. The source made the active and inactive calls. The call rests on the fitted dose curve; in most records, active means well fitted inhibition curve with a large enough effect; inconclusive means small, poorly fitted or top-dose-only effect; inactive means flat fitted curve, though single readings scatter.
# Target: Aldehyde dehydrogenase, mitochondrial (Homo sapiens) (UniProt P05091)
# Test: qHTS for Inhibitors of the Aldehyde Dehydrogenase Family (ALDH2) Primary screen (AID 2061308);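 further: plate controls were vehicle for no effect and reference inhibitor for full effect; nearly all actives have a fitted effect of over 55% in size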
# Details: ALDH2 enzyme inhibition qHTS, 1536-well; series mostly up to 56 µM; activity change, negative = inhibition: at the top concentration
SMILES,"activity change, negative = inhibition",Potency
CC1CCC2(C(=O)OC3OC(COC4OC(CO)C(O)C(O)C4O)C(O)C(O)C3O)CCC3(C)C(=CCC4C5(C)CCC(O)C(C)(C(=O)O)C5CCC43C)C2C1(C)O (stereo not given),8.55% [at 16.9 µM],
O=C1CCCC2=C1C(c1[nH]ncc1Cl)N=C(Nc1nc3ccccc3s1)N2 (stereo not given),7.96%,
Cc1nnc(-c2ccccc2)n1CCCn1ccnc1,10.6%,
Cc1cccc(-n2cnc3cc(C(=O)N4CCCC(c5ccccc5)C4)ccc32)c1 (stereo not given),-4.69%,
Cc1ccc(S(=O)(=O)Nc2ccccc2C(=O)Nc2ncc(-c3ccccc3)s2)cc1,13.4%,
Cn1c2cc(B(O)O)sc2c2cnn(Cc3c(F)cccc3F)c(=O)c21,2.55%,
O=C(Nc1nc(-c2ccccc2)cs1)c1ccccc1-n1cnnn1,6.77%,
CC(C)(C)OC(=O)N[C@@H](Cc1ccc(O[S+](=O)([O-])c2cccc3cnccc23)cc1)C(=O)Nc1ccc(-c2ccccc2)cc1,-7.88%,
Cc1cccc(-c2csc(N3CCC(C(N)=O)CC3)n2)c1,0.161%,
O=[S+]([O-])(c1ccc(N2CCOCC2)nc1)N1CCN([S+](=O)([O-])c2c(F)cccc2F)CC1,6.21%,
N#Cc1cccc(S(=O)(=O)N2CCN(S(=O)(=O)c3ccc4c(c3)OCCO4)CC2)c1,16.6%,
O=[S+]([O-])(c1ccc2c(c1)OCCO2)N1CCN([S+](=O)([O-])c2c(F)cc(F)cc2Br)CC1,14.9%,
Cc1ccc(OCCn2c(CCNC(=O)Cc3ccc(F)cc3F)nc3ccccc32)cc1,-6.46%,
NC(=O)c1cccc(-c2noc(-c3ccccc3C(F)(F)F)n2)c1,-7.31%,
COc1cc(-c2ccc3ncnc(NCc4nc(C)cs4)c3c2)cc(OC)c1OC,-2.43%,
O=C(O)c1ccc(O)c2ncc(N3CCCN(CCCc4ccncc4)CC3)cc12,-0.556%,
O=C(O)c1ccc(-c2ccc3ncnc(N4CCOCC4)c3c2)o1,-5.11%,
CCN(CC)Cc1cccc(/C=C/c2nc3ccc(F)cc3c(=O)n2-c2ccccc2Cl)n1,14.5%,
O=S(=O)(Nc1cnc2ccccc2c1)c1ccc(NCc2cccc(Cl)c2O)cc1,-23.1%,
COc1cc(O)c(C(CC(=O)N2CCCC(C(=O)N3CCCCC3)C2)c2ccc3c(c2)OCO3)c(OC)c1 (stereo not given),10.8% [at 114 µM],

SMILES,"activity change, negative = inhibition",Potency
Cc1cccc(-c2nnc(C)n2CCCn2ccnc2)c1[N+](=O)[O-],5.14%,
Fc1cc(Nc2nc(-c3ccncc3)nc3ccccc23)ccc1-n1cncn1,,inactive
O=S(=O)(Nc1nccs1)c1ccc(NCc2ccc(Br)cc2O)cc1,2.8%,
Cc1ccc(N[S+](=O)([O-])c2cc3c(cc2Cl)CCC(=O)N3)cc1Br,3.67%,
CCOc1ccc(CCNC(=O)C2COc3ccccc3O2)cc1OCC (stereo not given),-0.484%,
O=C(Nc1ccc2ccccc2c1)Nc1nnc(-c2ccccc2)s1,0.758%,
COc1ccc(C(=O)Nc2ccc(-c3nc4ccccc4[nH]3)cc2)cc1F,16.4%,
Cc1cc(C)n2ncc(C(=O)Nc3ccc(C(F)(F)F)cc3)c2n1,5.05%,
CC(C)Nc1cccc(S(=O)(=O)N2CCCN(S(=O)(=O)c3ccc4c(c3)OCCO4)CC2)c1,18%,
FC(F)(F)c1cccc(N2CCN(C(=S)Nc3cc(C(F)(F)F)ccn3)CC2)c1,-17.1%,
CCCn1c(C)nc2c(NCCN(C)C)nc(C)nc21,12.8%,
O=S(=O)(Nc1ccc(C2CCNCC2)cc1)c1ccc(NCc2cccc(Cl)c2O)cc1,-4.09%,
Cc1nc(NCCO)c2nc(-c3ccccc3)n(CC3CCN(C)CC3)c2n1,-8.31%,
COc1cc2nc(Nc3ccccc3)nc(NC3CC3)c2cc1OC,7.73%,
Cc1ccc(-c2c(C(=O)CF)n(CCCO)c3ncnc(N)c23)cc1,9.63%,
O=C1CCCC2=C1C(c1cccc(Cl)c1)N=C(Nc1nc3ccccc3o1)N2 (stereo not given),-3.33%,
C=CCNc1oc(-c2cccc(Cl)c2)nc1C#N,-1.44%,
O=C(Cc1ccc(Cl)c(Cl)c1)Nc1ccc([S+](=O)([O-])Nc2ncn[nH]2)cc1,-7.77%,
Cc1cc2c(s1)c1cnn(Cc3ccc(F)cc3)c(=O)c1n2C,-0.613%,
Cc1ccc(NS(=O)(=O)c2cccc(Cl)c2)cc1C,0.342%,
